Assay results published in article PMC5700166.

How the values were obtained:
[1] = biological target: T1, GST-Nv-NF-kB (Ser allele) (Nematostella vectensis, UniProt A7UNT2 2-411); experiment: protein-binding microarray (PBM); PBM: ~300 nM protein, 6 mM HEPES pH 7.8, 80 mM KCl, 0.5 mM EDTA, 0.5 mM EGTA, 6% glycerol, 35 ng/ul poly-dIdC, 1% milk, 1 h, room temperature; Ap Aiptasia and Nv Nematostella (sea anemones) / Co Capsaspora / Aq Amphimedon (sponge) / Dm Drosophila / Hu human; RHD is the Rel homology domain; high values mean tight binding; settings: dsDNA, one strand shown
T1 sequence: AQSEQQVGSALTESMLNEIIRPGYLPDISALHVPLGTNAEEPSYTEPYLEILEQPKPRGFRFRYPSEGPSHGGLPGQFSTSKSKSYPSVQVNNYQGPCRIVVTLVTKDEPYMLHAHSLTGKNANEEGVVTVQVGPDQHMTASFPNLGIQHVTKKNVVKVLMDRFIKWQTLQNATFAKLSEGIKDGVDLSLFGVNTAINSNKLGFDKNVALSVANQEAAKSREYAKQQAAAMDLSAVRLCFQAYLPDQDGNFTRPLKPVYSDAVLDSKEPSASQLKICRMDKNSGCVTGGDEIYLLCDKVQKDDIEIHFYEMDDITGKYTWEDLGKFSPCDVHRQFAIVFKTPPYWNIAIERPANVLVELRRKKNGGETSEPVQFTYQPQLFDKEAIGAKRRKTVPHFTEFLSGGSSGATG

GST-Hu-p50 = GST-Hu-p50 (Homo sapiens, UniProt P19838 7-356); experiment: as above; settings: dsDNA, one strand shown
Sequence of GST-Hu-p50 (P19838 7-356): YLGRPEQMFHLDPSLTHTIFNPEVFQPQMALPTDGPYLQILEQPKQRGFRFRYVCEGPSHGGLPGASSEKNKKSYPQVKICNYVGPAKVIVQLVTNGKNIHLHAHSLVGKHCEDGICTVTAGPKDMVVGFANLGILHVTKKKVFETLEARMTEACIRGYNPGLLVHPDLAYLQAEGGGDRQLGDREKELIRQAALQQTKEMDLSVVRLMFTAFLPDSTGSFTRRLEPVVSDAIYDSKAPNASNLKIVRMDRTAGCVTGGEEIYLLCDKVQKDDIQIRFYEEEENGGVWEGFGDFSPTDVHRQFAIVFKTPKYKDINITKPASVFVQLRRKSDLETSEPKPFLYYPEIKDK

Row | Sequence | binding signal [1] [z-score] | binding signal (GST-Hu-p50) [z-score]
1 | CCGATTAACATCAGGGAACTCCATGATGTTAATCGGGTCTTGATTCGCTTGACGCTGCTG | 1.24 | 1.7
2 | CCGATTAACATCACTAAAATCCCTGATGTTAATCGGGTCTTGATTCGCTTGACGCTGCTG | 3.42 | 3.2
3 | CCGATTAACATCAGGGGGTAACCTGATGTTAATCGGGTCTTGATTCGCTTGACGCTGCTG | 3.93 | 4.28
4 | CCGATTAACATCAAAAATCCCTATGATGTTAATCGGGTCTTGATTCGCTTGACGCTGCTG | 4.2 | 4.72
5 | CCGATTAACATCAAGGGGGGATATGATGTTAATCGGGTCTTGATTCGCTTGACGCTGCTG | 4.16 | 4.95
6 | CCGATTAACATCAGAAATCTCCCTGATGTTAATCGGGTCTTGATTCGCTTGACGCTGCTG | 4.16 | 4.42
7 | CCGATTAACATCAGGGGGGACAATGATGTTAATCGGGTCTTGATTCGCTTGACGCTGCTG | 4.45 | 3.69
8 | CCGATTAACATCAGGGGGTTACATGATGTTAATCGGGTCTTGATTCGCTTGACGCTGCTG | 4.94 | 5.16
9 | CCGATTAACATCAGGGAATTCCATGATGTTAATCGGGTCTTGATTCGCTTGACGCTGCTG | 5.22 | 4.7
10 | CCGATTAACATCAGGCATTTCCCTGATGTTAATCGGGTCTTGATTCGCTTGACGCTGCTG | 3.99 | 3.68
11 | CCGATTAACATCAGGGGAGGAAATGATGTTAATCGGGTCTTGATTCGCTTGACGCTGCTG | 4.9 | 3.1
12 | CCGATTAACATCAGAGAAGTCCCTGATGTTAATCGGGTCTTGATTCGCTTGACGCTGCTG | 5.95 | 5.25
13 | CCGATTAACATCACGAAAATCCCTGATGTTAATCGGGTCTTGATTCGCTTGACGCTGCTG | 4.09 | 4.05
14 | CCGATTAACATCACGGTATTTCCTGATGTTAATCGGGTCTTGATTCGCTTGACGCTGCTG | 1.75 | 1.48
15 | CCGATTAACATCACGGTTTTTCCTGATGTTAATCGGGTCTTGATTCGCTTGACGCTGCTG | 1.21 | 1.62
16 | CCGATTAACATCACGGAAACCCCTGATGTTAATCGGGTCTTGATTCGCTTGACGCTGCTG | 3.87 | 4.6
17 | CCGATTAACATCAAATATACCCCTGATGTTAATCGGGTCTTGATTCGCTTGACGCTGCTG | 2.88 | 2.88
18 | CCGATTAACATCAAATTCCCTCGTGATGTTAATCGGGTCTTGATTCGCTTGACGCTGCTG | 4.74 | 3.62
19 | CCGATTAACATCACATATACCCCTGATGTTAATCGGGTCTTGATTCGCTTGACGCTGCTG | 1.38 | 2.14

Row | Sequence | binding signal [1] [z-score] | binding signal (GST-Hu-p50) [z-score]
20 | CCGATTAACATCAAAAATCACCCTGATGTTAATCGGGTCTTGATTCGCTTGACGCTGCTG | 3.82 | 4.76
21 | CCGATTAACATCAGGAATTACCATGATGTTAATCGGGTCTTGATTCGCTTGACGCTGCTG | 2.03 | 2.05
22 | CCGATTAACATCAAGGGGGTCCCTGATGTTAATCGGGTCTTGATTCGCTTGACGCTGCTG | 3.02 | 3.68
23 | CCGATTAACATCACGTTATTCCCTGATGTTAATCGGGTCTTGATTCGCTTGACGCTGCTG | 3.53 | 1.05
24 | CCGATTAACATCAGCGAATTCCCTGATGTTAATCGGGTCTTGATTCGCTTGACGCTGCTG | 4.46 | 3.28
25 | CCGATTAACATCAGGGGTAGGTTTGATGTTAATCGGGTCTTGATTCGCTTGACGCTGCTG | 1.33 | 1.07
26 | CCGATTAACATCAGGGATCACCCTGATGTTAATCGGGTCTTGATTCGCTTGACGCTGCTG | 1.43 | 2.48
27 | CCGATTAACATCAGGGAGGGTAATGATGTTAATCGGGTCTTGATTCGCTTGACGCTGCTG | 2.16 | 1.6
28 | CCGATTAACATCAGGGCAGTACCTGATGTTAATCGGGTCTTGATTCGCTTGACGCTGCTG | 2.24 | 2.22
29 | CCGATTAACATCAGGGAAAGAAATGATGTTAATCGGGTCTTGATTCGCTTGACGCTGCTG | 3.86 | 2.62
30 | CCGATTAACATCAGGGATTCACCTGATGTTAATCGGGTCTTGATTCGCTTGACGCTGCTG | 4.26 | 4.55
31 | CCGATTAACATCATTAGGGTATTTGATGTTAATCGGGTCTTGATTCGCTTGACGCTGCTG | 4.26 | 4.5
32 | CCGATTAACATCACGAGTTTCCCTGATGTTAATCGGGTCTTGATTCGCTTGACGCTGCTG | 5.41 | 2.39
33 | CCGATTAACATCACGGGAATCCCTGATGTTAATCGGGTCTTGATTCGCTTGACGCTGCTG | 4.38 | 3.99
34 | CCGATTAACATCAAGGAATACCCTGATGTTAATCGGGTCTTGATTCGCTTGACGCTGCTG | 4.74 | 4.19
35 | CCGATTAACATCAAGGGGAGTCCTGATGTTAATCGGGTCTTGATTCGCTTGACGCTGCTG | 4.97 | 4.3
36 | CCGATTAACATCAGGGGACACCCTGATGTTAATCGGGTCTTGATTCGCTTGACGCTGCTG | 3.12 | 3.82
37 | CCGATTAACATCAGAAATCCCGCTGATGTTAATCGGGTCTTGATTCGCTTGACGCTGCTG | 2.45 | 2.45
